{"source": "paper PMC4336329", "about": "(PLoS ONE, 2015)", "note": "Hit rate of the full screen: of about 310,000 compounds, about 14,000 (4.5%) showed an effect of 50% or more. Effects have a minus sign here. Many of the other results were omitted from the sample, so strong results are more common in it than they were.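 Further: peak tail current of the secondary pulse compared with the same well before compound.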", "data": [{"molecular_target": "human ether-à-go-go-related gene (hERG) potassium channel (human, UniProt Q12809)", "sequence (Q12809 whole entry, looked up)": "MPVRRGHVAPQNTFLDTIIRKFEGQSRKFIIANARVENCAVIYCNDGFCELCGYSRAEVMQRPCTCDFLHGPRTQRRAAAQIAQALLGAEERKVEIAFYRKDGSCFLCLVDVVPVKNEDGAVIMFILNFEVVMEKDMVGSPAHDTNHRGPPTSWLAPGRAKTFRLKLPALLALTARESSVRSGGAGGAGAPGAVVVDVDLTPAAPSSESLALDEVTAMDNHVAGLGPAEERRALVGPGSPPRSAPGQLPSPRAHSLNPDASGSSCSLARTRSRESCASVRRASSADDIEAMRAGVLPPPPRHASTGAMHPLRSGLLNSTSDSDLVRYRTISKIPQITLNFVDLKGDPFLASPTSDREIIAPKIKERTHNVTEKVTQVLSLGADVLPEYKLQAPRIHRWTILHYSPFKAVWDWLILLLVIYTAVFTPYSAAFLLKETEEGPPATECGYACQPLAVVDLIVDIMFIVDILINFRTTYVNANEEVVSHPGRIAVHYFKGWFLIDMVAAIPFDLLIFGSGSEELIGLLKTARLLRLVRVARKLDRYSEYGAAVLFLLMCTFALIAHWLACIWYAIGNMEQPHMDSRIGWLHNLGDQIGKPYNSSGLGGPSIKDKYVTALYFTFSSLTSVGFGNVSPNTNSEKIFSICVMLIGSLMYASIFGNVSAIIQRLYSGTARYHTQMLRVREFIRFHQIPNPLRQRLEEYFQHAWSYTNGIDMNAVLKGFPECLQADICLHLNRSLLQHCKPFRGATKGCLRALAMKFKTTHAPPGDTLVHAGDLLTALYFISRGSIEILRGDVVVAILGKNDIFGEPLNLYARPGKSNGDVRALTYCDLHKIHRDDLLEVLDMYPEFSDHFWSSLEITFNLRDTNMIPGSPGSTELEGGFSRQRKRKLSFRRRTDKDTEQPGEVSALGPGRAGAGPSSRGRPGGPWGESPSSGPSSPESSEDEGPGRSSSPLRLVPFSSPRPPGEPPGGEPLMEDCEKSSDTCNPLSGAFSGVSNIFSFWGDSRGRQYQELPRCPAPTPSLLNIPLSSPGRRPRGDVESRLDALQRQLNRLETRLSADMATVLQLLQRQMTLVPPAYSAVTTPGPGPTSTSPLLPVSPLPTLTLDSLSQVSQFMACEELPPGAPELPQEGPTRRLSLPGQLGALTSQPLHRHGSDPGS", "test": "primary screen, population patch clamp on CHO cells stably expressing hERG; higher = less effect of the substance", "units": {"hERG current change (%, negative = inhibition) at 10uM": "%"}, "values": [{"smiles": "O=C(CCC1CCCCC1)NCc1ccccn1", "hERG current change (%, negative = inhibition) at 10uM": -10.8}, {"smiles": "O=C(N/N=C\\c1cc(Br)c(Br)o1)c1cncc(Br)c1", "hERG current change (%, negative = inhibition) at 10uM": 7.62}, {"smiles": "N#C/C(=C/c1cccc(C(F)(F)F)c1)c1nc(CCN2C(=O)c3ccccc3C2=O)cs1", "hERG current change (%, negative = inhibition) at 10uM": -0.904}, {"smiles": "Cc1ccc(C(=O)N2CCN(c3ncnc4c(-c5ccccc5)nsc34)CC2)cc1", "hERG current change (%, negative = inhibition) at 10uM": 18.1}, {"smiles": "Cc1cc(NNC(=O)Nc2cccc(Cl)c2)nc2c1c(C)nn2C", "hERG current change (%, negative = inhibition) at 10uM": 3.56}, {"smiles": "Nc1cc(N)nc(SCC(=O)NCc2ccco2)n1", "hERG current change (%, negative = inhibition) at 10uM": 9.13}, {"smiles": "Cc1cc(C)n2nc(SCCOc3ccccc3F)nc2n1", "hERG current change (%, negative = inhibition) at 10uM": -22.7}, {"smiles": "Cc1ccc(-c2cn(-c3ccc(OC(F)F)cc3)c3[n+]2CCCCC3)cc1.[Br-]", "hERG current change (%, negative = inhibition) at 10uM": -61.6}, {"smiles": "COc1ccc(CCNC(=O)Cn2nnc3ccccc3c2=O)cc1", "hERG current change (%, negative = inhibition) at 10uM": 9.17}, {"smiles": "O=C(c1cc([N+](=O)[O-])ccc1N1CCOCC1)N1CCOCC1", "hERG current change (%, negative = inhibition) at 10uM": 18.1}, {"smiles": "Cc1ccc(CN(C)Cc2cc(=O)oc3cc(C)c(Cl)cc23)cc1", "hERG current change (%, negative = inhibition) at 10uM": 14.9}, {"smiles": "C#CC[N+]1(CC#Cc2ccccc2)CCCCC1.[I-]", "hERG current change (%, negative = inhibition) at 10uM": 2.16}, {"smiles": "O=C(C[n+]1ccn(CCCNP2(=O)C=C(c3ccccc3)OC(c3ccccc3)=C2)c1)c1cccs1.[Br-]", "hERG current change (%, negative = inhibition) at 10uM": -44.7}, {"smiles": "CCN1CCN(c2ccc(S(=O)(=O)N3CCOCC3)cc2NC(=O)CC(C)C)CC1", "hERG current change (%, negative = inhibition) at 10uM": 0.99}, {"smiles": "CC(C)CC(c1nnnn1CCc1ccccc1)N1CCN(C(=O)c2ccco2)CC1", "note": "(centres unmarked)", "hERG current change (%, negative = inhibition) at 10uM": -46.6}, {"smiles": "COC(=O)[C@]1(C)N[C@H](c2ccc(-c3ccc(F)cc3)cc2)[C@@H]2C(=O)N(C)C(=O)[C@@H]21.O=C(O)C(F)(F)F", "hERG current change (%, negative = inhibition) at 10uM": -1.3}, {"smiles": "CCc1nc2cc(Cl)c(Cl)cc2[nH]1", "hERG current change (%, negative = inhibition) at 10uM": 2.59}, {"smiles": "COc1cc(C(=O)OCC(=O)NC(=O)C2CCCCC2)ccc1OC(F)F", "hERG current change (%, negative = inhibition) at 10uM": 15.8}, {"smiles": "COC(=O)CCCC[C@@H]1SC[C@@H](NC(=O)OC)[C@@H]1NC(=O)OC", "hERG current change (%, negative = inhibition) at 10uM": 5.49}, {"smiles": "O=C(CCCOc1ccc(Br)cc1)NCCc1ccc(OC(F)F)cc1", "hERG current change (%, negative = inhibition) at 10uM": -67.7}, {"smiles": "NC(=O)C1CCN(C(=O)COc2ccc3c(c2)oc(=O)c2ccccc23)CC1", "hERG current change (%, negative = inhibition) at 10uM": 3.62}, {"smiles": "Cc1ccc(N=C2NC(=O)C(CO)(CO)S2)cc1", "hERG current change (%, negative = inhibition) at 10uM": 16.1}, {"smiles": "COc1ccc(NC(=O)CC(C)C)c([N+](=O)[O-])c1", "hERG current change (%, negative = inhibition) at 10uM": -0.754}, {"smiles": "CCc1ccc(-c2nc(CS(=O)CC(=O)NCc3ccco3)c(C)o2)cc1", "note": "(centres unmarked)", "hERG current change (%, negative = inhibition) at 10uM": 1.94}, {"smiles": "CCCc1[nH]nc2c1C1(C(=O)N(CC)c3ccccc31)C(C#N)=C(N)O2", "note": "(centres unmarked)", "hERG current change (%, negative = inhibition) at 10uM": -6.38}, {"smiles": "CCN1CCN(CCC(=O)Nc2cccc(C)c2)CC1.Cl", "hERG current change (%, negative = inhibition) at 10uM": 0.741}, {"smiles": "COCCN(CCOC)c1nc(-c2ccc(C)cc2)nc2ccccc12.Cl", "hERG current change (%, negative = inhibition) at 10uM": -65.4}, {"smiles": "O=C(CCN1CCN(c2ccccc2)CC1)c1ccc(Br)cc1", "hERG current change (%, negative = inhibition) at 10uM": -55.1}, {"smiles": "COc1ccc(NC(=S)NCc2ccc(F)cc2)c(OC)c1", "hERG current change (%, negative = inhibition) at 10uM": 1.54}, {"smiles": "COCCCn1cc(C(=O)c2ccccc2OCC(=O)Nc2cccc(F)c2)cc(C#N)c1=O", "hERG current change (%, negative = inhibition) at 10uM": -35.9}, {"smiles": "CCOC(=O)C1(CC2CC2)CCN(Cc2cnc(-c3ccc(OC)cc3)nc2)CC1", "hERG current change (%, negative = inhibition) at 10uM": -21.9}, {"smiles": "COc1ccccc1NC(=S)NC(=O)C(C)(C)C", "hERG current change (%, negative = inhibition) at 10uM": -9.31}, {"smiles": "O=C(NCCS(=O)(=O)N1CCN(c2ccc(F)cc2)CC1)c1ccco1", "hERG current change (%, negative = inhibition) at 10uM": -62.2}, {"smiles": "N#CCc1ccc(NC(=O)c2ccc(S(=O)(=O)N3CCCC3)cc2)cc1", "hERG current change (%, negative = inhibition) at 10uM": 16.9}, {"smiles": "O=C(c1ccc(OC2CCN(Cc3ccccc3C(F)(F)F)CC2)cc1)N1CCCCC1", "hERG current change (%, negative = inhibition) at 10uM": 2.01}, {"smiles": "CCC(=O)c1ccc(N2CCN(C(=O)c3ccc(Br)cc3)CC2)c(F)c1", "hERG current change (%, negative = inhibition) at 10uM": -16}, {"smiles": "CSC(=Nc1ccc(Cl)cc1)N[n+]1ccccc1.[I-]", "hERG current change (%, negative = inhibition) at 10uM": -58.8}, {"smiles": "CCc1ccc(NC(=S)N2CCNC(=O)C2CC(=O)OC)cc1", "note": "(centres unmarked)", "hERG current change (%, negative = inhibition) at 10uM": 7.17}, {"smiles": "Cc1ccccc1Oc1cc(-n2ncc(Cl)c(Cl)c2=O)ncn1", "hERG current change (%, negative = inhibition) at 10uM": 6.67}, {"smiles": "Cn1c(CCN2CCN(c3ccccn3)CC2)nc2cc(NC(=O)COc3ccc(Cl)cc3)ccc21", "hERG current change (%, negative = inhibition) at 10uM": -22.7}, {"smiles": "Cc1cccc(C)c1OP(N)(=O)Oc1c(C)cccc1C", "hERG current change (%, negative = inhibition) at 10uM": 11}, {"smiles": "CCC(=O)N1CCN(c2ccc(NC(=O)c3cc4ccccc4o3)cc2)CC1", "hERG current change (%, negative = inhibition) at 10uM": -23.3}, {"smiles": "CCN(CC)S(=O)(=O)c1ccc(N(C)C)c(NC(=O)CSCc2c(C)noc2C)c1", "hERG current change (%, negative = inhibition) at 10uM": -60.4}, {"smiles": "CC1CN(c2ccc([N+](=O)[O-])cc2Cl)CCN1S(C)(=O)=O", "note": "(centres unmarked)", "hERG current change (%, negative = inhibition) at 10uM": -47.2}, {"smiles": "Cc1ccc(-c2ccc(CCC(=O)O)n2Cc2ccco2)cc1", "hERG current change (%, negative = inhibition) at 10uM": 12.2}, {"smiles": "COc1ccc(CCNC(=O)C2CC3Cn4c(nc5cc6ccccc6cc54)C3N2C)cc1", "note": "(centres unmarked)", "hERG current change (%, negative = inhibition) at 10uM": -43.7}, {"smiles": "CC(C)n1cc(C(=O)N2CCCC(N3CCN(c4ccc(F)cc4)CC3)C2)cn1", "note": "(centres unmarked)", "hERG current change (%, negative = inhibition) at 10uM": -34.9}, {"smiles": "Cc1nn(Cc2ccc(Cl)cc2)c(C)c1NC(=O)c1cc(C(C)C)on1", "hERG current change (%, negative = inhibition) at 10uM": 5.88}, {"smiles": "O=C(COc1ccc(-c2ccccc2)cc1)N1CCCC1", "hERG current change (%, negative = inhibition) at 10uM": -54.5}, {"smiles": "CCCn1c(=O)c(C(=O)NCc2cccnc2)c(O)c2ccccc21", "hERG current change (%, negative = inhibition) at 10uM": -34.7}, {"smiles": "C=CCn1cc(C(=O)NCCCN(CC)CC)c(=O)c2cc(S(=O)(=O)N3CCC(C)CC3)ccc21", "hERG current change (%, negative = inhibition) at 10uM": -53.7}, {"smiles": "CCOC(=O)c1cc2c(=O)n3cccc(C)c3nc2n(CCOC)c1=NC(C)=O", "hERG current change (%, negative = inhibition) at 10uM": -16.3}, {"smiles": "CC(=O)N1CCC2(CC1)CC(=O)c1cc(OCC(=O)N3CCN(C)CC3)ccc1O2", "hERG current change (%, negative = inhibition) at 10uM": 1.86}]}]}
